This is a sample that favours compounds with a hit; in the whole collection about 2.5% have one here.
TMEM16A act = mouse TMEM16A channel activation, primary screen. actives 0.3% (n = 340,000). B-score at 10 µM. Q8BHY3. HEK293 TMEM16A/YFP-H148Q/I152L, iodide quench fluorescence; stronger effect = lower value. AID 623877;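 active means fluorescence-ratio B-score plate-corrected deviation score at least 3 library SD below zero, with starting fluorescence score within 5 deviations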;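 further: channel opened by trigger with iodide after compound preincubation; score built on the fluorescence ratio of max minus min over baseline; more negative score means more quench and so TMEM16A activation or potentiation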
ANO1 block = inhibitors of mouse TMEM16A calcium-activated chloride channel; actives 1.2% (n = 310,000); normalized B-score (activity score, 25-100; higher = stronger inhibition) at 10 µM; HEK293 TMEM16A/YFP iodide influx fluorescence, ionomycin;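 active means ratio plate-corrected score three or more library SD toward inhibition, starting fluorescence score within five deviations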;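 further: score derived from kinetic fluorescence span divided by baseline fluorescence per well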
CHT inh = inhibitors of human choline transporter CHT. Q9GZV3. actives 0.86% (n = 310,000). CHT-expressing cells, membrane potential dye, choline response; stronger effect = lower value. AID 488975. B-score at 10 µM;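 active means B-score over 3 SD under the library average, and starting fluorescence ratio not unusually high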;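 further: choline stimulus applied at its EC90 after an EC20 pre-addition; B-score computed on integrated fluorescence ratio after choline addition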
PKA-R1A act = PKA-R1A complex activation | P00514+P68181 | activation, % at 11.4 µM | actives 0.083% (n = 340,000) | PKA-R1A dissociation, Cy5-IP20 fluorescence polarization; scaled: DMSO 0%, 113 µM cGMP 100%;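 active means percent activation above the mean of all tested compounds plus 3 SD, cut at about 19% in these data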;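 further: higher means more PKAc released from R1A so a rise in polarization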
CHT PAM = human CHT allosteric activation; Q9GZV3; CHT-expressing cells, membrane potential dye, choline EC20; stronger effect = higher value; LV-AA mutant CHT in HEK293 cells; B-score at 10 µM; actives 0.49% (n = 310,000); AID 488977;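 active means initial fluorescence not abnormally high and integrated response B-score, plate-corrected, over 3 SD above library mean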
PKA-R2B act = activators of human PKA-R2B complex | activation, % at 11.4 µM | PKA-R2B holoenzyme dissociation, Cy5-IP20 fluorescence polarization; R2B truncated from residue 108, S112A mutant; 0% DMSO only, 100% 113 µM cGMP | P22694+P31323 | AID 504700 | actives 0.079% (n = 340,000);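 active means activation above a cutoff set at the mean over all compounds plus 3 SD, cut at about 18% in these data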;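 further: higher means more holoenzyme dissociation and a rise in polarization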
The depositor's hits bear a star.

Results for O=C(OCc1c(F)cccc1Cl)c1cccnc1Cl ?
TMEM16A act: inactive; ANO1 block: inactive; CHT inh: inactive; PKA-R1A act: -8; CHT PAM: inactive; PKA-R2B act: -11

Results for CC(C)C[C@H]1CN=C(Nc2ccccc2)N1CCc1cccc(F)c1 ?
TMEM16A act: -5.2*; PKA-R1A act: -7; PKA-R2B act: -2

Results for O=C(NCC1CCCN1S(=O)(=O)c1cccs1)C(=O)Nc1ccc(F)cc1 (centres undefined) ?
TMEM16A act: inactive; ANO1 block: inactive; CHT inh: inactive; PKA-R1A act: 0; CHT PAM: inactive; PKA-R2B act: 1

Results for N=C1SCC(=O)N1c1ncc(Cc2cccc(Cl)c2)s1 ?
TMEM16A act: inactive; PKA-R1A act: -12; PKA-R2B act: -3

Results for CCN(CC)S(=O)(=O)c1ccc(C(=O)OCn2nnc3ccccc3c2=O)cc1 ?
TMEM16A act: inactive; ANO1 block: 25*; CHT inh: inactive; PKA-R1A act: 11; CHT PAM: inactive; PKA-R2B act: 11

How did O=C(OCn1nnc2ccccc2c1=O)c1cccnc1Cl do in these assays?
TMEM16A act: inactive; ANO1 block: 100*; CHT inh: inactive; PKA-R1A act: -9; CHT PAM: inactive; PKA-R2B act: 1

Results for Nc1ccc(-c2nc3cc([N+](=O)[O-])ccc3o2)cc1 ?
TMEM16A act: inactive; ANO1 block: inactive; CHT inh: inactive; PKA-R1A act: -1; CHT PAM: inactive; PKA-R2B act: 0

What do the screens show for `Cc1ccc(NC(=O)Cc2ccccc2)cc1S(=O)(=O)N1CCOCC1`?
TMEM16A act: inactive; PKA-R1A act: 9; PKA-R2B act: 3

What do the screens show for `CCOc1ccc(Br)cc1CN(CC)CC`?
TMEM16A act: inactive; ANO1 block: inactive; CHT inh: inactive; PKA-R1A act: 0; CHT PAM: inactive; PKA-R2B act: -18

Results for CCC1CCCCN1CCCNC(=O)c1ccc2c(c1)N(Cc1c(F)cccc1Cl)C(=O)CS2 (centres undefined) ?
TMEM16A act: inactive; ANO1 block: inactive; CHT inh: -5.4*; PKA-R1A act: 9; CHT PAM: inactive; PKA-R2B act: -4

Results for Cc1[nH]n(-c2ccccc2)c(=O)c1C(=O)c1ccccc1 ?
TMEM16A act: inactive; ANO1 block: inactive; CHT inh: inactive; PKA-R1A act: -11; CHT PAM: inactive; PKA-R2B act: -7

Results for COc1ccc(O[C@H]2C=C[C@@H](c3ccccc3)O[C@@H]2COC(=O)CC/C(C)=N/OC[C@@H](O)COCc2ccco2)cc1 ?
ANO1 block: 25*; CHT inh: inactive; CHT PAM: inactive

What do the screens show for `O=C(Nc1ccc2ccccc2c1)c1cnccn1`?
TMEM16A act: inactive; ANO1 block: inactive; CHT inh: inactive; PKA-R1A act: 0; CHT PAM: inactive; PKA-R2B act: -7

What do the screens show for `COc1ccc(OC)c(C(=O)COC(=O)COc2ccccc2F)c1`?
TMEM16A act: inactive; PKA-R1A act: -1; PKA-R2B act: -7

Results for CN(C)CCSc1nc(N)c2c3c(sc2n1)CN(C)CC3 ?
TMEM16A act: inactive; ANO1 block: inactive; CHT inh: -8*; PKA-R1A act: 4; CHT PAM: inactive; PKA-R2B act: 11

What do the screens show for `O=C(Nc1ccccc1)c1ccccc1NS(=O)(=O)c1ccc(Cl)s1`?
TMEM16A act: inactive; ANO1 block: 100*; CHT inh: inactive; PKA-R1A act: 0; CHT PAM: inactive; PKA-R2B act: -4

Source: PubChem
